Consider 55 compounds from PubChem BioAssay AID651903 (Broad Institute, 2012).

Out of some 22,000 compounds screened, about 1,100 (5%) were called active. The sample as a whole holds a higher share of actives than the screen did. Unmarked numbers belong to inactive results. No stated cut-off is given here; in the data, active means activity score above about 55%; inconclusive means no clear call, values can overlap the other calls; inactive means below that.

The assay can be described thus: T. cruzi growth inside host cells – cell-based, plate reader, single point, set 2, primary screen (AID 651903).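 Further: parasites and compound incubated about four days before reading; 0% = median of neutral control wells.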 The note with it: intracellular Trypanosoma cruzi in host cells, at 5.01 µM, hits give high values.
For `Cc1ccc(S(=O)(=O)Nc2cccc3c2O[C@H](CN(C)C(=O)Nc2ccc(C(F)(F)F)cc2)[C@@H](C)CN([C@@H](C)CO)C3=O)cc1`, the activity score (inhibition) is -14.4%. As for `C[C@@H]1CN([C@H](C)CO)C(=O)c2cccc(NC(=O)c3ccc(-c4nccs4)cc3)c2O[C@@H]1CN(C)C(=O)Nc1ccc(C(F)(F)F)cc1`, the activity score (inhibition) is 38.2%. On to `C[C@H](CO)N1C[C@H](C)[C@H](CN(C)C(=O)Nc2ccc3c(c2)OCO3)Oc2ccc(NC(=O)Nc3ccccc3)cc2CC1=O`, for which the activity score (inhibition) is -2.34%. Take `C[C@H](CO)N1C[C@H](C)[C@H](CN(C)S(=O)(=O)c2ccccc2)Oc2c(NC(=O)CCCCCC(=O)Nc3ccccc3N)cccc2C1=O`: the activity score (inhibition) is 58.6% (active). For `O=C(NO)c1ccc(C(=O)N/N=C/c2ccc([N+](=O)[O-])c(O)c2)cc1` the value was 1.55%. For the compound `Cc1noc(C)c1NC(=O)N(C)C[C@H]1Oc2ccc(NC(=O)Nc3ccc(C(F)(F)F)cc3)cc2CC(=O)N([C@@H](C)CO)C[C@@H]1C`, the activity score (inhibition) is -4.63%.

`C[C@@H]1CN([C@H](C)CO)C(=O)Cc2cc(NC(=O)Nc3cccc4ccccc34)ccc2O[C@@H]1CN(C)Cc1ccc(C(F)(F)F)cc1`: the activity score (inhibition) is 67.4% (active). Consider `C[C@@H]1CN([C@@H](C)CO)C(=O)c2cccc(NC(=O)c3nc4ccccc4s3)c2O[C@H]1CN(C)S(=O)(=O)c1cccs1`, for which the activity score (inhibition) is 28.4%.

In the case of `C[C@@H]1CN([C@H](C)CO)C(=O)Cc2cc(N(C)C)ccc2O[C@@H]1CN(C)Cc1ccccc1`, the activity score (inhibition) is -5.53%. Turning to `C[C@@H]1CN([C@@H](C)CO)C(=O)CCCn2cc(nn2)CO[C@@H]1CN(C)C(=O)c1ccncc1`, the activity score (inhibition) was -21.4%. Take `C[C@@H]1CN([C@H](C)CO)C(=O)Cc2cc(NC(=O)Nc3ccccc3)ccc2O[C@@H]1CN(C)Cc1ccc(C(F)(F)F)cc1`: the activity score (inhibition) is 14.2%.

Take `C[C@H](CO)N1C[C@H](C)[C@@H](CN(C)Cc2ccc(C(F)(F)F)cc2)Oc2c(NC(=O)NC3CCCCC3)cccc2C1=O`: the activity score (inhibition) was 78.1% (active). On to `C[C@@H]1CCCCO[C@@H](CN(C)S(=O)(=O)c2cccs2)[C@@H](C)CN([C@H](C)CO)C(=O)c2cc(NC(=O)Nc3ccc(F)cc3)ccc2O1`, for which the activity score (inhibition) was 21.5%. The same measure for `C[C@H](CO)N1C[C@H](C)[C@@H](CN(C)S(=O)(=O)c2ccccc2)Oc2c(NS(=O)(=O)c3cn(C)cn3)cccc2C1=O`: -8.44%. Take `Cc1ccc(S(=O)(=O)N(C)C[C@@H]2Oc3ccc(NC(=O)Cn4cnnn4)cc3CC(=O)N([C@H](C)CO)C[C@H]2C)cc1`: the activity score (inhibition) is 9.72%.

In the case of `C[C@H](CO)N1C[C@H](C)[C@H](CN(C)CC2CCCCC2)Oc2ccc(NC(=O)CCCCCC(=O)Nc3ccccc3N)cc2C1=O`, the activity score (inhibition) is 0.222%. In the case of `C[C@H]1CN([C@@H](C)CO)C(=O)Cc2cc(NC(=O)Cc3cn(C)c4ccccc34)ccc2O[C@H]1CN(C)Cc1ccccc1`, the activity score (inhibition) was 11.1%. Regarding `Cc1noc(C)c1S(=O)(=O)Nc1ccc2c(c1)C(=O)N([C@H](C)CO)C[C@H](C)[C@H](CN(C)S(=O)(=O)c1cn(C)cn1)OCCCC[C@@H](C)O2`, the activity score (inhibition) is -39.1%. The same measure for `C[C@H](CO)N1C[C@H](C)[C@@H](CN(C)S(=O)(=O)c2ccccc2)Oc2c(NC(=O)c3ccc(-c4nccs4)cc3)cccc2C1=O`: 20.1%.

As to `C[C@@H]1CN([C@@H](C)CO)C(=O)c2cc(NC(=O)c3ccncc3)ccc2O[C@@H]1CN(C)Cc1ccncc1`, the activity score (inhibition) is -7.68%. For `C[C@H]1CN([C@@H](C)CO)C(=O)c2cccc(NC(=O)C3CCCCC3)c2O[C@H]1CN(C)Cc1ccc(C(F)(F)F)cc1` the value was 6.51%; for `C[C@@H]1CN([C@@H](C)CO)C(=O)Cc2cc(NC(=O)Cc3ccccc3)ccc2O[C@@H]1CN(C)Cc1ccc(Oc2ccccc2)cc1`, 65.6% (active); for `COc1ccc(CN(C)C[C@H]2Oc3c(NC(=O)NC4CCCCC4)cccc3C(=O)N([C@@H](C)CO)C[C@@H]2C)cc1`, -5.36%. Turning to `CNC[C@H]1Oc2c(NC(=O)C3CC3)cccc2C(=O)N([C@@H](C)CO)C[C@@H]1C`, the activity score (inhibition) is -26.9%.

With `Cc1ccc(S(=O)(=O)Nc2ccc3c(c2)CC(=O)N([C@@H](C)CO)C[C@H](C)[C@H](CN(C)Cc2ccccc2)O3)cc1`, the activity score (inhibition) was 12.2%. For `C[C@H](CO)N1C[C@H](C)[C@H](CN(C)Cc2ccncc2)Oc2ccc(NS(=O)(=O)c3ccc(F)cc3)cc2CC1=O` the value was -4.01%; for `CC(C)NC(=O)Nc1ccc2c(c1)C(=O)N([C@H](C)CO)C[C@H](C)[C@H](CN(C)Cc1ccc(C(=O)O)cc1)OCCCC[C@@H](C)O2`, -25.6%. The same measure for `C[C@@H]1CN([C@@H](C)CO)C(=O)Cc2cc(NC(=O)Cc3ccccc3)ccc2O[C@@H]1CN(C)Cc1ccc2c(c1)OCO2`: 32.2%; for `COc1ccc(CN(C)C[C@H]2Oc3c(NC(=O)Nc4ccccc4)cccc3C(=O)N([C@@H](C)CO)C[C@@H]2C)cc1`: 6.85%; for `C[C@H](CO)N1C[C@H](C)[C@@H](CN(C)Cc2ccccc2)Oc2ccc(NC(=O)Nc3ccc4c(c3)OCO4)cc2C1=O`: -2%. With `COc1ccc(NC(=O)Nc2ccc3c(c2)CC(=O)N([C@@H](C)CO)C[C@@H](C)[C@@H](CN(C)Cc2ccc(C(F)(F)F)cc2)O3)cc1`, the activity score (inhibition) was 76% (active). In the case of `Cc1ccc(S(=O)(=O)N(C)C[C@H]2Oc3ccc(NC(=O)Nc4cccc5ccccc45)cc3CC(=O)N([C@H](C)CO)C[C@H]2C)cc1`, the activity score (inhibition) was 60.6% (active). Take `CC(C)NC(=O)Nc1cccc2c1O[C@H](CN(C)S(=O)(=O)c1ccccc1)[C@@H](C)CN([C@@H](C)CO)C2=O`: the activity score (inhibition) was 0.345%.

Regarding `C[C@@H]1CN([C@@H](C)CO)C(=O)c2cccc(N(C)C)c2O[C@@H]1CN(C)S(C)(=O)=O`, the activity score (inhibition) was -23.1%.

For the compound `C[C@@H]1CN([C@@H](C)CO)C(=O)c2cccc(NC(=O)Nc3cccc4ccccc34)c2O[C@H]1CN(C)S(=O)(=O)c1ccccc1`, the activity score (inhibition) was -9.51%. The same measure for `C[C@H](CO)N1C[C@H](C)[C@H](CN(C)C(=O)Nc2ccccc2)Oc2c(NC(=O)Nc3ccc(C(F)(F)F)cc3)cccc2C1=O`: 70.2% (active). For `COc1ccc(CN(C)C[C@H]2Oc3ccc(NC(=O)Cc4ccccc4)cc3CC(=O)N([C@@H](C)CO)C[C@@H]2C)cc1` the value was 71.7% (active); for `CNC[C@@H]1Oc2c(NC(=O)Nc3ccc(OC)cc3)cccc2C(=O)N([C@@H](C)CO)C[C@@H]1C`, -23.4%. For `COc1ccc(CN(C)C[C@@H]2Oc3ccc(NC(=O)Nc4ccc(OC)cc4)cc3CC(=O)N([C@H](C)CO)C[C@H]2C)cc1`, the activity score (inhibition) is 12%. With `C[C@H](CO)N1C[C@H](C)[C@H](CN(C)S(C)(=O)=O)Oc2c(NC(=O)Nc3cccc4ccccc34)cccc2C1=O`, the activity score (inhibition) is -17.4%. For `C[C@H](CO)N1C[C@H](C)[C@H](CN(C)Cc2ccccc2)Oc2ncc(-c3ccccc3)cc2C1=O`, the activity score (inhibition) is -4.22%. Consider `C[C@H](CO)N1C[C@H](C)[C@H](CN(C)C(=O)Nc2ccc(F)cc2)Oc2ncc(-c3cc4ccccc4o3)cc2C1=O`, for which the activity score (inhibition) was 78.2% (active). Take `C[C@@H]1CN([C@H](C)CO)C(=O)Cc2cc(NS(=O)(=O)c3ccc(F)cc3)ccc2O[C@@H]1CN(C)S(=O)(=O)c1ccc(F)cc1`: the activity score (inhibition) is 47.1%.

As for `CC(C)NC(=O)Nc1cccc2c1O[C@H](CN(C)Cc1ccc3c(c1)OCO3)[C@H](C)CN([C@H](C)CO)C2=O`, the activity score (inhibition) was -10.8%. In the case of `Cc1cccc(CN(C)C[C@@H]2OCc3cn(nn3)CCCC(=O)N([C@@H](C)CO)C[C@H]2C)c1`, the activity score (inhibition) is -37.4%.

On to `C[C@@H]1CN([C@@H](C)CO)C(=O)c2cccc(NC(=O)c3ccc(-c4nccs4)cc3)c2O[C@@H]1CN(C)S(=O)(=O)c1ccccc1`, for which the activity score (inhibition) was 24.8%.

For `Cc1ccc(S(=O)(=O)N(C)C[C@H]2Oc3c(NC(=O)C4CC4)cccc3C(=O)N([C@@H](C)CO)C[C@@H]2C)cc1`, the activity score (inhibition) is 0.737%. For `C[C@@H]1CN([C@@H](C)CO)C(=O)CCCn2cc(nn2)CO[C@@H]1CN(C)Cc1cccc(O)c1` the value was -17.1%.

Consider `Cc1ccc(S(=O)(=O)N(C)C[C@@H]2Oc3c(NC(=O)c4nc5ccccc5s4)cccc3C(=O)N([C@H](C)CO)C[C@@H]2C)cc1`, for which the activity score (inhibition) is 81.1% (active). For `CC(C)NC(=O)N(C)C[C@@H]1Oc2c(NC(=O)c3nc4ccccc4s3)cccc2C(=O)N([C@H](C)CO)C[C@H]1C` the value was 47.9%; for `C[C@H](CO)N1C[C@H](C)[C@H](CN(C)CC2CCCCC2)Oc2ccc(NC(=O)CCN3CCOCC3)cc2CC1=O`, -39.1%; for `C[C@@H]1CN([C@H](C)CO)C(=O)c2cccc(NC(=O)NC3CCCCC3)c2O[C@H]1CN(C)Cc1ccc(C(F)(F)F)cc1`, 85.3% (active). For `CC(C)NC(=O)Nc1ccc2c(c1)C(=O)N([C@H](C)CO)C[C@H](C)[C@@H](CN(C)Cc1ccc(C(F)(F)F)cc1)OCCCC[C@@H](C)O2`, the activity score (inhibition) is -27.7%.

Take `C[C@H]1CN([C@@H](C)CO)C(=O)c2cccc(NC(=O)Nc3ccccc3)c2O[C@H]1CN(C)Cc1ccc(Oc2ccccc2)cc1`: the activity score (inhibition) was 13.5%. Turning to `C[C@H]1CN([C@@H](C)CO)C(=O)Cc2cc(NC(=O)Nc3ccc(C(F)(F)F)cc3)ccc2O[C@H]1CN(C)Cc1ccc(C(=O)O)cc1`, the activity score (inhibition) was -28.2%.
